In the supplement of paper PMC9588786:
± gives the standard deviation of the averaged measurements.

Test system: HT-1080
Test: relative cell viability with RSL3 co-treatment (fraction of control); higher = stronger protection from RSL3-induced ferroptosis (higher viability)
Settings: 10 µM
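Further: viability read as CCK-8 absorbance at 450 nm in cells co-exposed to the GPX4 inhibitor RSL3, relative to a 0.01% DMSO vehicle control.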

Structure (SMILES) | relative cell viability
COCCOc1cnc2ccn([C@H](C)c3nnc4c(F)cc(-c5cnn(C)c5)cn34)c(=O)c2c1 | 0.7767 ± 0.0058
COc1ccc(F)c(F)c1C(=O)c1cnc(NC2CCN(S(C)(=O)=O)CC2)nc1N | 0.577 ± 0.15
Cc1[nH]c(/C=C2\C(=O)Nc3ccc(S(=O)(=O)N(C)c4cccc(Cl)c4)cc32)c(C)c1C(=O)N1CCN(C)CC1 | 0.547 ± 0.075
Cc1ccc(NC(=O)c2ccc(CN3CCN(C)CC3)cc2)cc1Nc1nc(-c2cccnc2)cs1 [Masitinib (AB1010)] | 0.67 ± 0.12
CN(C)S(=O)(=O)c1ccc2c(c1)/C(=C/c1cc3c([nH]1)CCCC3)C(=O)N2 | 0.727 ± 0.081
CC1(C)CNc2cc(NC(=O)c3cccnc3NCc3ccncc3)ccc21 [Motesanib Diphosphate (AMG-706)] | 0.533 ± 0.21
Cc1cc(Nc2nc(N[C@@H](C)c3ccc(F)cc3)c(C#N)cc2F)n[nH]1 | 0.29 ± 0.017
Nc1nc(Nc2ccc(S(N)(=O)=O)cc2)nn1C(=O)c1c(F)cccc1F | 0.53 ± 0.095
Clc1ccc(Nc2nnc(Cc3ccncc3)c3ccccc23)cc1 [Vatalanib (PTK787) 2HCl] | 0.827 ± 0.047
Cc1c[nH]c2nc(Nc3ccc(N4CCN(C)CC4)c(F)c3)nc(-c3cccc(CC#N)c3)c12 | 0.123 ± 0.1
CN1CCN(C2CCN(C(=O)Nc3cc(Oc4ccc(NC(=O)C5(C(=O)Nc6ccc(F)cc6)CC5)c(F)c4)ccn3)CC2)CC1 [Golvatinib (E7050)] | 0.717 ± 0.065
COc1cccc2cc(-c3nc([C@H]4CC[C@H](C(=O)O)CC4)n4ncnc(N)c34)[nH]c12 | 0.7 ± 0.07
Fc1cc(-c2cccc3ncc(-c4cnn(C5CCNCC5)c4)nc23)cc(F)c1CN1CCOCC1 | 0.787 ± 0.058
